In test [1] the target is Nicotinamide N-methyltransferase (Homo sapiens) (UniProt P40261). Description: Confirmatory Screen for Target Class Profiling of Small Molecule Inhibitors of Methyltransferases (AID 1745852). The following applies: MTase-Glo luminescence, SAH detection, recombinant enzyme; measured here: NNMT max response; stronger effect = lower value.
In test [2] the target is Phenylethanolamine N-methyltransferase (Homo sapiens) (UniProt P11086). The test is described as above. The following applies: MTase-Glo luminescence, SAH detection, recombinant enzyme; measured here: PNMT max response; stronger effect = lower value.
Chain of Phenylethanolamine N-methyltransferase (Homo sapiens) (P11086 whole entry, looked up): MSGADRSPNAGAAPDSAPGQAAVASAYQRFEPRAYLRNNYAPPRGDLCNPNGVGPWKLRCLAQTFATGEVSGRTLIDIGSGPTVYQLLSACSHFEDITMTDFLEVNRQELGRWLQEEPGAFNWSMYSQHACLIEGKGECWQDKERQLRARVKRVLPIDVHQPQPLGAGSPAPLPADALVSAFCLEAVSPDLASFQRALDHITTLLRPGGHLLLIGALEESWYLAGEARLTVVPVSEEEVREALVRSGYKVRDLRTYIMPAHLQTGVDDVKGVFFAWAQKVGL
The nature of test [3]: NCATS anti-infectives library activity on HEK293 viability as a counter-qHTS vs the C. elegans viability qHTS (AID 1745854).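 Note: HEK293 cells exposed to compounds for 24 hr before the viability read; % is set by controls: 0 for no effect and ±100 for the full control effect.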 Put shortly:
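Compound titrations (final up to 41.7 uM) were incubated with HEK293 cells for 24 hr at 37C under 5% CO2. Viable cells were quantified with CellTiter-Glo after 10 min at ambient temperature.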

Test [4] deals with Glutathione peroxidase 1 (Homo sapiens) (UniProt P07203). The test can be described thus: Primary qHTS Assay for Inhibitors of Recombinant Selenoprotein Glutathione Peroxidase 1 (GPX1) (AID 1845191). For activity, negative = inhibition: % is set by controls: 0 for no effect and ±100 for the full control effect. Note: nearly all actives have a fitted effect of over 65% in size. Note: potency is the fitted concentration of half-maximal effect. Put shortly: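 GR-coupled readout: NADPH consumption tracked by fluorescence, ex 340/em 450 nm, at t=0 and after 15 min at RT. Final mix 10 nM GPX1, 1 mM GSH, 0.5 mM CHP, 0.5 mM NADPH, 100 nM GR, 0.01% BSA, following 30 min enzyme–compound preincubation.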
Chain of Glutathione peroxidase 1 (Homo sapiens) (P07203 whole entry, looked up): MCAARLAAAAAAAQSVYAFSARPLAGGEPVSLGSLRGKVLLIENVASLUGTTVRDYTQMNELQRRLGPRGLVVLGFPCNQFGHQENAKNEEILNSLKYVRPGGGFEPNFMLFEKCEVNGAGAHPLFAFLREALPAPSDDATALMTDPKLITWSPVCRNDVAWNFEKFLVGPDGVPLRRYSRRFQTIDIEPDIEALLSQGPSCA
Background: qHTS replaces the single test concentration by a dilution series.

In test [5] the target is Phospholipid hydroperoxide glutathione peroxidase GPX4 (Homo sapiens) (UniProt P36969). The test can be described thus: Primary qHTS Assay for Inhibitors of Recombinant Selenoprotein Glutathione Peroxidase 4 (GPX4) (AID 1845192). For activity change, negative = inhibition: series mostly up to about 50 µM; % is set by controls: 0 for no effect and ±100 for the full control effect. Note: nearly all actives have a fitted effect of over 65% in size. Note: potency is the fitted concentration of half-maximal effect. The method in brief: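 Steps: GPX4 plus compound, 30 min RT; add GR/GSH/NADPH master mix; start with cumene hydroperoxide; read 340/450 nm fluorescence at 0 and 15 min. Finals were 200 nM GPX4, 1 mM GSH, 0.5 mM CHP, 0.5 mM NADPH, 100 nM GR.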
Chain of Phospholipid hydroperoxide glutathione peroxidase GPX4 (Homo sapiens) (P36969 whole entry, looked up): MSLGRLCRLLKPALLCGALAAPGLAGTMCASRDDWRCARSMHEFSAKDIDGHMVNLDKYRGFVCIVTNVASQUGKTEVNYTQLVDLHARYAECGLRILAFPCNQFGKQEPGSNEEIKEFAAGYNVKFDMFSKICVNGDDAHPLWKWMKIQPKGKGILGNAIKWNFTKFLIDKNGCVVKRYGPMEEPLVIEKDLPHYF

The target of test [6] is Luciferin 4-monooxygenase (Photinus pyralis) (UniProt P08659). The test can be described thus: Primary firefly luciferase (FLuc) qHTS assay for identification of artifact compounds. (AID 1845220).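 Note: series mostly up to about 54 µM; plate controls were DMSO vehicle for no effect and no enzyme for full effect; nearly all actives have a fitted effect of over 60% in size.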 Put shortly: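 Enzymatic FLuc inhibition assay: compounds pre-exposed to luciferin/ATP (10 uM each) for 15 min, then purified P. pyralis enzyme at 10 nM added. Read-out: luminescence at 5 min.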

In test [7] the test system is Nanoluciferase (engineered Oplophorus gracilirostris luciferase). The test can be described thus: Primary Nanoluciferase (NLuc) qHTS assay for identification of artifact compounds. (AID 1845222).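 Note: NLuc secreted into diluted conditioned medium of S16 cells; series mostly up to about 54 µM; 0% = DMSO and -100% = no enzyme.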 Put shortly:
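S16 cell supernatant NLuc, 1:55; cpds qHTS; 15 min RT dark; Nano-Glo substrate 1:100, 5 min; luminescence; Hill fit of % inhibition.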

Test [8] in a line: Primary redox qHTS assay for identification of artifact compounds. (AID 1845223).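 Note: 0% = DMSO and 100% = reference compound.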 The method in brief:
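Redox-cycling detection via DTT (250 uM final) oxidation coupled to Amplex Red (25 uM)/HRP (250 mU/mL) in HBSS. 15 min preincubation plus 30 min after DTT, room temperature. Ex/Em 525/598 nm; 4-parameter Hill fit against DMSO and 10 uM DA3003.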

The nature of test [9]: Quantitative High-Throughput drug screen in 47 multiple myeloma cell lines against the NCATS MIPE library collection: FR4_PLB cell viability assay (AID 1918924; note: nearly all actives have a fitted effect of over 35% in size; note: potency is the fitted concentration of half-maximal effect). The method in brief: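 Steps: seed 500 cells per well; pin-transfer MIPE 4.0 library; incubate 48 h at 37C, 5% CO2, humidified; add CellTiter-Glo, 5 min room temperature; read luminescence.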
A short description of test [10]: Quantitative High-Throughput drug screen in 47 multiple myeloma cell lines against the NCATS MIPE library collection: Delta47_JCRB cell viability assay (AID 1918925; note: nearly all actives have a fitted effect of over 45% in size; note: potency is the fitted concentration of half-maximal effect). The method in brief: (§1)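 qHTS of the MIPE 4.0 collection: 500 myeloma cells/well, 48 h drug exposure at 37C in 5% CO2, then CellTiter-Glo for 5 min at room temperature before luminescence reading.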
Test [11] in a line: Quantitative High-Throughput drug screen in 47 multiple myeloma cell lines against the NCATS MIPE library collection: EJM_DSMZ cell viability assay (AID 1918926; note: nearly all actives have a fitted effect of over 30% in size; note: potency is the fitted concentration of half-maximal effect). Put shortly:
as §1

Test [12] is described as follows: Quantitative High-Throughput drug screen in 47 multiple myeloma cell lines against the NCATS MIPE library collection: AMO1_DSMZ cell viability assay (AID 1918927; note: nearly all actives have a fitted effect of over 30% in size; note: potency is the fitted concentration of half-maximal effect). The method in brief: as §1
Test [13] has as its target Metallo-beta-lactamase type 2 (Klebsiella pneumoniae) (UniProt C7C422). The test can be described thus: qHTS to identify inhibitors of the New Delhi Metallo-beta-lactamase (NDM): assay validation screen against the NCATS LOPAC Collection (AID 1794843).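 Note: nitrocefin turnover by NDM-1 measured as 485 nm absorbance at plateau; series mostly up to about 38 µM; % is set by controls: 0 for no effect and ±100 for the full control effect.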 The method in brief:
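NDM-1 at 2 nM final in 50 mM HEPES pH 7.0, 1 uM ZnSO4, 0.01% Tween20, preincubated with LOPAC compounds pinned in DMSO; 50 uM nitrocefin (stock) added. Hydrolysis read as absorbance at 485 nm in the plateau phase.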

Test [14] can be described thus: NCATS anti-infectives library activity on the primary C. elegans qHTS viability assay (AID 1745855; calls by dose curve; note: potency is the fitted concentration of half-maximal effect). The method in brief:
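Titration-based screen in worms: eggs hatched overnight in M9, L1 larvae fed TOP10 capsules in S medium with compound, incubated 21 °C for 7 days; fluorescent objects gated by size and intensity at days 0, 3 and 7.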

The structures appear in SMILES notation. Several values for one entry are separate records, joined by “and”; a condition that tells them apart may be missing. Identical values can stand only once. Results filed as inconclusive are left out. More than one record can exist for a structure, and the calls need not agree. Activity calls are given as the source filed them. Unless noted, calls come from the whole dose curve; as a rule, active = well fitted curve in the direction sought with a large enough effect; inconclusive = small, poorly fitted or top-dose-only effect, or another doubt; inactive = no such curve, though single readings can be large; an effect the other way counts as inactive or inconclusive.

Chain of Nicotinamide N-methyltransferase (Homo sapiens) (P40261 whole entry, looked up): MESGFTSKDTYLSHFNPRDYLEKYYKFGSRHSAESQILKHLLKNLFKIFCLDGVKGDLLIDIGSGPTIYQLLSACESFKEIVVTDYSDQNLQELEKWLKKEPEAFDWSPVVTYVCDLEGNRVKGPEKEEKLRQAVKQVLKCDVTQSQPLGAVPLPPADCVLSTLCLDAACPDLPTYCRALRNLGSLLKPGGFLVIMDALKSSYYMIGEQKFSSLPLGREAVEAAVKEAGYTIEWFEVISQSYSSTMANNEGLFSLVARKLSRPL
Chain of Metallo-beta-lactamase type 2 (Klebsiella pneumoniae) (C7C422 whole entry, looked up): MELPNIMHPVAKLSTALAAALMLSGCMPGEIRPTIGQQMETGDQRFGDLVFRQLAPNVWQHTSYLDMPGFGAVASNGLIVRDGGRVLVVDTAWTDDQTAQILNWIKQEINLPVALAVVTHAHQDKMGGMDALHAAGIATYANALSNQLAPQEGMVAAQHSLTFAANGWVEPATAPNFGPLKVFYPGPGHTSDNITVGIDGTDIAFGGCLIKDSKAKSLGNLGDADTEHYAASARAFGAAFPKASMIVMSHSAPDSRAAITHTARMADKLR

Turning to `CNCc1ccc(-c2[nH]c3cc(F)cc4c3c2CCNC4=O)cc1`, the activity in [1] is -24.3%; in [2] it was -15.2%. The outcome in [3], in test [7] and in [8] was “inactive” each time. For the same compound, the Potency in test [4] is 20.2 µM (active); in test [5], 11.4 µM (active) and 12.8 µM (active) and 15.8 µM (active); in test [12], 8.33 µM (active). For the same compound, the Potency result in [6], in test [9], in [10] and in [11] was “inactive” throughout.

On to `Nc1nc2c(ncn2COCCO)c(=O)[nH]1`, for which the outcome in [3] and in test [13] was “inactive” each time. Moreover, the Potency entry in test [4], in [5], in test [9] and in [11] was “inactive” in each case.

For `CCN(CC)CCCC(C)Nc1ccnc2cc(Cl)ccc12` (stereo unspecified), the activity in test [1] came to 3.54%; in test [2], 0.752%. Further, in test [13], the outcome was “inactive”. Further, the Potency result in test [4], in test [5], in test [9], in [10] and in test [11] was “inactive” in each case. Also, the activity change, negative = inhibition in [6] was -3.19% [at 11.6 µM] (inactive). The activity, negative = inhibition in test [7] is 2.98% [at 11.6 µM] (inactive). Moreover, in [8], the redox activity (% of DA3003) was -9.33% [at 11.5 µM] (inactive). Further, in [12], the Potency is 0.187 µM (active).

In the case of `CCCCCCCc1ccc(CCc2cccc(O)c2C(=O)O)cc1`, the activity was -13.2% in [1] and 1.23% in [2]. The Potency entry in test [4], in test [9], in [11] and in test [12] was “inactive” in each case. In addition, the Potency in [5] was 20.2 µM (active).

As to `CC(=O)Oc1ccccc1C(=O)O`, the outcome in [3] and in test [13] was “inactive” in each case. Moreover, the Potency entry in [4], in test [5] and in test [9] was “inactive” throughout. The Potency in test [11] is 8.33 µM (active).

For `Oc1ccc(C2CNCCc3c2cc(O)c(O)c3Cl)cc1` (stereo unspecified), the activity in test [1] is -15.5%; in [2] it was -4.58%. The outcome in test [13] is “inactive”. Moreover, the Potency entry in test [5], in test [9], in test [10], in test [11] and in test [12] was “inactive” throughout.

As to `Nc1nc2[nH]cc(CCc3ccc(C(=O)N[C@@H](CCC(=O)O)C(=O)O)cc3)c2c(=O)[nH]1`, in [3], the outcome was “inactive”. Also, the Potency entry in test [5] and in [11] was “inactive” in each case. Further, in test [12], the Potency is 0.526 µM (active).

As for `c1ccc([C@H]2CN3CCSC3=N2)cc1`, the outcome in test [3] and in test [13] was “inactive” each time. In addition, the Potency in [14] is 5.15 µM (active). For the same compound, the Potency entry in [4], in [5], in [9], in test [11] and in [12] was “inactive” in each case.

For `CC(C)(Sc1ccc(CCN(CCCCC2CCCCC2)C(=O)NC2CCCCC2)cc1)C(=O)O`, the activity in test [1] is -46.1%; in test [2], -8.68%. The outcome in test [13], in test [7] and in test [8] was “inactive” in each case. The Potency entry in test [4], in test [6] and in [12] was “inactive” in each case. Also, in [5], the Potency result was “inactive and 6.4 µM (active)”.

As to `CCc1cncnc1N1CCN(Cc2nc3ccc(C(F)(F)F)cc3[nH]2)CC1`, the figures for the activity in [1] and in [2] were -37.3% and -14.9%, respectively. The outcome in test [13], in [7] and in [8] was “inactive” in each case. Also, the Potency entry in [5] and in test [6] was “inactive” in each case. In test [12], the Potency is 6.62 µM (active).

For `O=C(O)COCCN1CCN(C(c2ccccc2)c2ccc(Cl)cc2)CC1` (stereo unspecified), the outcome in test [13] is “inactive”. For the same compound, the Potency result in [4], in [5] and in test [9] was “inactive” throughout.

With `Nc1ccc(S(=O)(=O)Nc2ccnn2-c2ccccc2)cc1`, the outcome in test [13] was “inactive”. For the same compound, the Potency result in test [4], in [5], in test [10], in [11] and in test [12] was “inactive” throughout.

For the compound `CC(C)C[C@H](NC(=O)[C@@H](O)[C@H](N)Cc1ccccc1)C(=O)O`, in [13], the outcome is “inactive”. Also, the Potency entry in [5] and in test [12] was “inactive” throughout.

As for `Nc1nc2ccc(OC(F)(F)F)cc2s1`, in test [13], the outcome is “inactive”. The Potency entry in test [4], in test [5] and in test [11] was “inactive” each time. For the same compound, the Potency in test [10] was 13.2 µM (active).

Turning to `OC(CN1CCC(Cc2ccc(F)cc2)CC1)c1ccc(Cl)cc1` (stereo unspecified), the outcome in [13] is “inactive”. Besides, the Potency result in [5], in test [9] and in test [12] was “inactive” each time.

In the case of `O=NN(CCCl)C(=O)NCCCl`, the outcome in test [13] was “inactive”. In addition, the Potency entry in [4], in test [5], in [11] and in [12] was “inactive” in each case.

Turning to `CNC[C@H](O)c1cccc(O)c1`, in [13], the outcome is “inactive”. The Potency entry in test [4], in [5], in test [9], in test [10], in test [11] and in test [12] was “inactive” in each case.

As for `Cc1ccc(N(CC2=NCCN2)c2cccc(O)c2)cc1`, the outcome in test [13] was “inactive”. Besides, the Potency entry in [5] and in test [11] was “inactive” in each case. Besides, the Potency is 20.9 µM (active) in test [9] and 23.5 µM (active) in [12].

As for `Cc1cn[nH]c1`, the outcome in [13] is “inactive”. For the same compound, the Potency result in [4] and in test [5] was “inactive” in each case. In addition, the Potency in [9] is 0.0526 µM (active); in test [10] it was 0.296 µM (active); in test [11], 0.105 µM (active).

Turning to `CCOC(=O)C1=C[C@]2(CC)CCCN3CCc4c(n1c1ccccc41)[C@@H]32`, in test [13], the outcome is “inactive”. Moreover, the Potency in test [4] is 12.8 µM (active); in [9], 20.9 µM (active); in test [10], 10.5 µM (active); in test [11], 20.9 µM (active); in [12] it was 16.6 µM (active). Also, the Potency result in [5] is “inactive”.

Consider `NCCCC(N)(C(=O)O)C(F)F` (stereo unspecified), for which the outcome in test [13] is “inactive”. Besides, the Potency entry in [4], in test [5] and in test [11] was “inactive” in each case. In addition, the Potency in test [9] was 16.6 µM (active).

Take `O=C(O)CCc1ccc(NCc2cccc(Oc3ccccc3)c2)cc1`: the outcome in [13] and in test [7] was “inactive” each time. Further, the Potency entry in test [4], in test [5], in [6], in test [9], in [10] and in test [11] was “inactive” each time. For the same compound, in [12], the Potency result is “inactive”.

Regarding `Cc1[nH]c(=O)c(C#N)cc1-c1ccncc1`, the outcome in [13] is “inactive”. The Potency result in test [4], in test [5] and in test [11] was “inactive” each time. Moreover, the Potency in [10] was 7.43 µM (active); in test [12], 23.5 µM (active).

Consider `CC(C)NCC(O)COc1ccc(COCCOC(C)C)cc1` (stereo unspecified), for which the outcome in test [13] was “inactive”. For the same compound, the Potency entry in [4] and in test [5] was “inactive” each time.

In the case of `Cn1cnc([N+](=O)[O-])c1Sc1ncnc2nc[nH]c12`, the outcome in [13] is “inactive”. The Potency result in [4], in [5] and in [11] was “inactive” throughout. Moreover, the Potency in [9] was 0.418 µM (active).

`N[C@@H]1CONC1=O`: the outcome in test [13] is “inactive”. The Potency result in [5], in test [9], in [10], in [11] and in test [12] was “inactive” each time.

For the origin of these results see PubChem BioAssay (NCATS).
